Here are results for 10 molecules from PubChem BioAssay (NCI).

About 83,000 compounds went through this panel and 20% of them were active in at least one assay; those are over-represented in the sample as a whole.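 A percent growth of 40 corresponds to 60% growth inhibition; 0 means no net growth; -100 means all cells died. Active threshold: below 10.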 Unmarked numbers belong to inactive results. Active and inactive are the calls of the source.

Among the test systems are DU-145 prostate; K-562 leukemia; MALME-3M melanoma; MDA-MB-231 breast; RXF 393 renal; SF-268 CNS; SF-295 CNS; SF-539 CNS; UACC-257 melanoma; M14 melanoma.
Holding throughout (test): NCI-60 one-dose screen, 48 h (100 = growth as untreated, 0 = no growth, -100 = all killed)
Conditions in all cases: 10 µM unless noted

For `CC(C)(C)c1cc(C(C)(C)C)cc(S(=O)(=O)Nc2cc3ccccc3cc2C(=O)NCCN)c1`, the growth in the assay on DU-145 prostate was 22.5%; with K-562 leukemia, -37% (active); in the assay on MALME-3M melanoma, 55%; in the assay on MDA-MB-231 breast it was 5.92% (active); in the assay on RXF 393 renal it was 29.1%; in the assay with SF-268 CNS, 69.3%. Also, the growth in the assay on SF-295 CNS was 12.4%; with SF-539 CNS it was 96%; with UACC-257 melanoma, 81%; in the assay with M14 melanoma, -59.9% (active).
Regarding `Cc1ccc2c(c1)C(=O)/C(=C/c1cccc(OCC(=O)c3ccc(Cl)cc3)c1)CS2`, the growth in the assay with DU-145 prostate is 108%; with K-562 leukemia, 29.2%; in the assay on MALME-3M melanoma it was 95.9%; with MDA-MB-231 breast, 61.9%; in the assay on RXF 393 renal, 4.49% (active); with SF-268 CNS it was 108%. The growth is 125% with SF-295 CNS, 112% in the assay on SF-539 CNS, 120% in the assay on UACC-257 melanoma and 107% in the assay on M14 melanoma.
As for `N#Cc1c(-c2ccc(Cl)cc2)nc(NN=Cc2ccco2)nc1N1CCOCC1`, the growth in the assay with DU-145 prostate is 85.4%; in the assay with K-562 leukemia it was 104%; in the assay with MALME-3M melanoma, 42.4%; in the assay with MDA-MB-231 breast it was 74.5%; in the assay on RXF 393 renal it was 52.2%; in the assay on SF-268 CNS it was 74.5%. Also, the growth in the assay on SF-295 CNS was 73.8%; with SF-539 CNS, 75.3%; with UACC-257 melanoma, 87.9%; in the assay on M14 melanoma, 71.4%.
Consider `C#CCOc1ccc2ncnc(Nc3cccc(CNC(=O)CCl)c3)c2c1`, for which the growth in the assay on DU-145 prostate is 57.9% [8.25 µM]; in the assay on K-562 leukemia it was 29.5% [8.25 µM]; with MALME-3M melanoma, 68.8% [8.25 µM]; in the assay on MDA-MB-231 breast, 53.4% [8.25 µM]; in the assay with RXF 393 renal, 14% [8.25 µM]; with SF-268 CNS, 39.7% [8.25 µM]. Further, the growth with SF-295 CNS is 92% [8.25 µM]; in the assay with SF-539 CNS it was 54.8% [8.25 µM]; in the assay on UACC-257 melanoma, 58.7% [8.25 µM]; with M14 melanoma it was 61.7% [8.25 µM].
In the case of `Cc1cc(NS(=O)(=O)c2ccc(-c3cnc(C4CC4)o3)cc2)ccc1Cl`, the growth in the assay with DU-145 prostate is 14.3%; in the assay on K-562 leukemia it was 10.2%; with MALME-3M melanoma, 46.3%; with MDA-MB-231 breast it was 33.9%; in the assay on RXF 393 renal, -10.7% (active); in the assay with SF-268 CNS, 49.4%. The growth is 1.8% (active) in the assay with SF-295 CNS, -28.6% (active) in the assay on SF-539 CNS, 45% with UACC-257 melanoma and 4.78% (active) in the assay on M14 melanoma.
In the case of `COc1ccc(-n2nc(C)c3c(Nc4ccc(NC(=O)Nc5cccc(C(F)(F)F)c5)cc4)ncnc32)cc1`, the growth was 18.2% in the assay with DU-145 prostate; 4.37% (active) in the assay with K-562 leukemia; -10.9% (active) in the assay with MALME-3M melanoma; -18.7% (active) in the assay on MDA-MB-231 breast; -36% (active) with RXF 393 renal; 22.8% with SF-268 CNS. In addition, the growth is -44.1% (active) with SF-295 CNS, 2.75% (active) with SF-539 CNS, -1.66% (active) in the assay with UACC-257 melanoma and -0.151% (active) in the assay on M14 melanoma.
For `O=C1Nc2cc(-c3ccc(O)cc3)ccc2/C1=C/c1ccc[nH]1`, the growth with DU-145 prostate is 1.75% (active); with K-562 leukemia it was 3.69% (active); with MALME-3M melanoma, 15.3%; in the assay with MDA-MB-231 breast it was 13.2%; with RXF 393 renal it was -27.3% (active); in the assay on SF-268 CNS, 21.7%. Besides, the growth in the assay with SF-295 CNS is -20.7% (active); in the assay on SF-539 CNS, -14.6% (active); in the assay on UACC-257 melanoma, 20%; in the assay with M14 melanoma, 10.9%.
Regarding `O=C(CN1C(=O)/C(=C/c2ccc(Cl)cc2)SC1=S)NCCCN1CCOCC1`, the growth in the assay on DU-145 prostate was 102%; in the assay with K-562 leukemia, 94.2%; in the assay with MALME-3M melanoma, 90.7%; in the assay on MDA-MB-231 breast it was 99.3%; in the assay on RXF 393 renal it was 105%; in the assay with SF-268 CNS, 93.6%. The growth in the assay on SF-295 CNS is 93.2%; with SF-539 CNS, 92.8%; in the assay on UACC-257 melanoma, 101%; in the assay with M14 melanoma, 113%.
For the molecule `C=C1c2nc3ccccc3n2C=C(c2ccc(Cl)cc2)N1Cc1ccc(OC)cc1`, the growth is 103% in the assay with DU-145 prostate; 59.2% in the assay on K-562 leukemia; 99.3% in the assay on MALME-3M melanoma; 90.1% with MDA-MB-231 breast; 77.5% with RXF 393 renal; 96.1% with SF-268 CNS. In addition, the growth in the assay with SF-295 CNS was 94.9%; with SF-539 CNS, 105%; with UACC-257 melanoma, 90%; in the assay with M14 melanoma it was 81.1%.
Take `N#CCCN=Nc1c(O)[nH]c2ccc(F)cc12`: the growth is 106% in the assay with DU-145 prostate; 119% with K-562 leukemia; 99.2% in the assay with MALME-3M melanoma; 102% in the assay on MDA-MB-231 breast; 103% in the assay on RXF 393 renal; 96.5% with SF-268 CNS. The growth in the assay on SF-295 CNS was 101%; in the assay with SF-539 CNS, 105%; with UACC-257 melanoma it was 118%; in the assay on M14 melanoma, 98%.
